Screens deposited in PubChem by National Center for Advancing Translational Sciences (NCATS).
LmPK inhibitor – blocks Leishmania mexicana pyruvate kinase activity. 290,000 tested, 0.37% active. AID 1721. Potency, µM (highest dose often 57.5 µM), without a hit: top-dose activity change, negative = inhibition, usual class: inhibitors. Q27686. purified LmPK, Kinase-Glo ATP luminescence, 1 h
Target sequence (Q27686 whole entry, looked up): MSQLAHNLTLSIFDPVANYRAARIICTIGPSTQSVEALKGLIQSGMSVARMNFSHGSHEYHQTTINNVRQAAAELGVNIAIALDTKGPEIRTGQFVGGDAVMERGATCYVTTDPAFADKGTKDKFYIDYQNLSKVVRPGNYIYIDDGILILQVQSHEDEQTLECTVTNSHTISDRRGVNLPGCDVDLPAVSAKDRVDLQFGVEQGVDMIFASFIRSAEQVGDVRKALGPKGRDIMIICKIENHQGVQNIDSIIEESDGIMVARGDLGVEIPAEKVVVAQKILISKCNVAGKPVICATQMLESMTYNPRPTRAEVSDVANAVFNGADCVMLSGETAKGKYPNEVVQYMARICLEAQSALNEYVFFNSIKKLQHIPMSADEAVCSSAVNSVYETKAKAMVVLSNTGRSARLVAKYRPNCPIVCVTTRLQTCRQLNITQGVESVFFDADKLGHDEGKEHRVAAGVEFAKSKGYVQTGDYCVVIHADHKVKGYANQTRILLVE
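Pyruvate kinase activity monitored as ATP production (luciferase luminescence). Conditions: 0.1 nM enzyme, 0.5 mM PEP, 0.1 mM ADP, 1 h, RT; normalized against uninhibited and no-enzyme wells.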
Sm TGR block – inhibitors of Schistosoma mansoni thioredoxin glutathione reductase; Q962Y6; purified TGR, DTNB reduction, TNB absorbance 405 nm; Potency, µM (doses to about 114 µM), inactives show at the top dose activity change, negative = inhibition, hits mostly inhibitors; 360,000 tested, 3% active; further: nearly all actives have a fitted effect of over 60% in size
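TGR 20 nM + NADPH 100 uM (dispensed conc.), cpd preinc 15 min RT; start with NADPH (500 uM addition) then DTNB (15 mM addition). Kinetic TNB absorbance, 405 nm filter. Four-parameter Hill fit across titration.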
Giardia FBPA inh – inhibitors of Giardia lamblia fructose-1,6-bisphosphate aldolase | A8B2U2 | 290,000 tested, 0.71% active | Potency, µM (highest dose often 59.6 µM), without a hit: top-dose activity, negative = inhibition, usual class: inhibitors | AID 2451 | purified Giardia FBPA; further: nearly all actives have a fitted effect of over 55% in size
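40 nM FBPA preincubated 10 min at RT with compound (up to 57.5 uM final), then substrate plus GAPDH/TPI/NAD/arsenate coupling and diaphorase/resazurin added. Fluorescence read after 20 min at RT, 525/598 nm.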
RE007 growth inh – less growth of the S. pombe RE007 Vpr strain; Potency, µM (series often up to 92.2 µM), for the others: at the top dose activity change, negative = less growth, usual class: inhibitors; S. pombe RE007 Vpr strain, BacTiter-Glo ATP luminescence, 24 h; 360,000 tested, 0.21% active; active means well fitted falling curve with a large enough effect; inconclusive means small, poorly fitted or top-dose-only effect; inactive means no such curve, though single readings can be large or run the other way; further: nearly all actives have a fitted effect of over 50% in size
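Fission yeast strain RE007, carrying one chromosomally integrated HIV-1 vpr copy, was seeded at OD 0.01 in PMG+AL medium with 23 nL pinned compound. After 24 h at 30 °C and 99% humidity, viability was read by BacTiter-Glo luminescence.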
Tb PYK inh – T. brucei pyruvate kinase inhibition; Q57TT1; TbPYK enzyme, Kinase-Glo Plus ATP luminescence, 45 min; Potency, µM (top dose mostly 76.8 µM), inactives show at the top dose activity, negative = inhibition, usual class: inhibitors; 410,000 tested, 0.12% active; further: nearly all actives have a fitted effect of over 50% in size
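Glycolytic pyruvate kinase of T. brucei was incubated with substrate, test compound and 130 uM ADP for 45 minutes at room temperature. Luminescent Kinase-Glo Plus signal was measured after 10 minutes.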
Starred values were filed as active, the others as inactive; ? = inconclusive; / = no result given; [ ] = another dose, or the depositor's remark. Sampled rows, rich in hits. Any-hit rate of the full collection: about 3.3%. Unless noted, the call rests on the fitted dose curve; in most records, active means well fitted curve in the direction sought with a large enough effect; inconclusive means small, poorly fitted or top-dose-only effect, or another doubt; inactive means no such curve, though single readings can be large; an effect the other way counts as inactive or inconclusive. On the % scale 0 is the no-effect control and ±100 the full control effect; potency means the concentration at half of the fitted maximal effect.

SMILES	LmPK inhibitor	Sm TGR block	Giardia FBPA inh	RE007 growth inh	Tb PYK inh
Cc1c([N+](=O)[O-])c(C(=O)Sc2ccc(Br)cc2)nn1C	6.4%	0.501µM*	11.2%	?	-0.1%
CC12CC3CC(C)(C1)CC(C(=O)NCc1ccco1)(C3)C2	10.4%	-35.7%	-0.2%	10.5%	?
Cc1ccc(NC(=O)CNS(=O)(=O)c2cccs2)cc1F	7.0%	1.0%	-4.3%	11.5%	-15.5%
Oc1ccc(/C=N/N2CCCCC2)cc1O	-0.2%	2.82µM*	?	-8.4%	-12.2%
Cc1nc2scc(-c3ccccc3)c2c(=O)n1N	8.7%	0.0%[11.4 µM]	-1.6%	1.5%	-0.3%
Cc1ccc(S(=O)(=O)NC2CCCCCCC2)cc1	2.7%	3.1%	-5.6%	-8.9%	-12.1%
O=c1c2cc(C(F)(F)F)ccc2sn1-c1ccccc1	/	/	/	8.91µM*	7.08µM*
COC/C=C/C1=CC2=CC(=O)C(C)(OC(=O)c3cccs3)C(=O)C2=CO1 (stereo unspecified)	/	/	0.5%	/	/
COCCCNCCOCCOc1c(OC)cccc1OC	1.4%	?	-0.1%	2.1%	-10.0%
COc1ccc(C(=O)NC(=S)NCc2ccco2)cc1OC	6.2%	?	4.0%	-24.8%	-2.9%
O=C(NCCN1CCCC1)c1ccc2c(c1)N(Cc1ccccc1)C(=O)c1ccccc1S2(=O)=O	-4.0%	2.3%	/	-4.3%	-0.8%
[O-][n+]1c2c(nn1-c1ccccc1Cl)-c1nonc1CC2	0.3%	3.0%	9.6%	16.2%	-4.7%
O=c1c(-c2n[nH]c(=S)n2-c2ccccc2)cccn1Cc1cccc(Cl)c1	-3.8%	-4.0%	0.5%	10.2%	12.6µM*
O=C(c1cc(-c2cccc(Cl)c2)on1)N1CCCCCC1	-1.6%	2.6%	-10.3%	-24.6%	-1.0%
C[n+]1ccc(/C=N/Nc2nc(Cl)c(C#N)c(Cl)c2Cl)cc1	-25.4%	11.2µM*	-14.6%	?	-10.5%
CCc1ccc2[nH]c(=O)c(C(c3nnnn3CC3CCCO3)N3CCCc4ccccc43)cc2c1 (stereo unspecified)	-1.0%	35.5µM*	?	-5.2%	0.4%
O=C(/C=C/c1ccco1)Nc1cccc(NC(=O)/C=C/c2ccco2)n1	1.3%	-35.7%	-16.8%	1.1%	-7.0%
CC(C)C1Cc2c(C#N)c(N)sc(=S)c2CO1 (stereo unspecified)	14.4%	10µM*	?	-0.6%	-12.9%
O=C(C1=C(O)C(=O)N(CCN2CCOCC2)C1c1ccc(Cl)cc1)c1cc2ccccc2o1 (stereo unspecified)	10.4%	28.2µM*	/	1.0%	1.5%
COc1cccc(C2/C(=C(/O)c3ccccc3)C(=O)C(=O)N2Cc2ccco2)c1 (stereo unspecified)	4.6%	50.1µM*	-23.6%	-2.8%	-0.2%
CNc1ccc(Br)cc(C(=O)/C=C/c2cc(OC)ccc2OC)c1=O	-1.3%	3.16µM*	?	-13.5%	-14.5%
CCNc1ccc(Br)cc(C(=O)/C=C/c2ccc(Cl)cc2Cl)c1=O	-11.5%	2.24µM*	?	-18.6%	-9.8%
CCOC(=O)N1CCC(NC(=O)CS(=O)Cc2nc(-c3ccccc3C)oc2C)CC1 (stereo unspecified)	0.5%	12.6µM*	/	-9.3%	-4.5%
O=C(NCc1ccc2c(c1)OCO2)c1ccccc1Cl	/	/	/	1.6%	2.7%
CCc1c(C)[nH]c2ccc(OC)cc2c1=S	?	-32.9%	?	-11.5%	2µM*
SMILES	LmPK inhibitor	Sm TGR block	Giardia FBPA inh	RE007 growth inh	Tb PYK inh
CC[n+]1c(/C=C2/C=C(C)CC(C)(C)C2)sc2ccc(OC)cc21	-4.8%	17.8µM*	?	?	-36.3%
O=C(CCl)Nc1ccccc1C(=O)c1ccccc1	-4.3%	35.5µM*	1.7%	-8.4%	-6.7%
CN(C)C(=S)NC1CCS(=O)(=O)C1 (stereo unspecified)	7.4%	-12.7%	-4.2%	?	-5.5%
O=C(O)CCN1C(=O)c2ccncc2C1=O	-0.5%	8.2%	11.5%	5.3%	-1.4%
CCCCNCC1CCCO1 (stereo unspecified)	3.9%	4.1%	-1.6%	2.4%	-7.8%
N#CCCCN1C(=O)C(=C(C#N)C#N)c2ccccc21	6.2%	2.51µM*	?	-2.8%	-3.4%
O=C(CSc1nc2c([nH]c3ccccc32)c(=O)n1-c1ccc(Cl)cc1)NCC1CCCO1 (stereo unspecified)	/	10.8%	/	/	-5.8%
O=C(C1=C(O)C(=O)N(CCCN2CCOCC2)C1c1ccc(Cl)cc1)c1cc2ccccc2o1 (stereo unspecified)	3.7%	?	10.2%	-10.0%	-6.8%
O=c1c(-c2ccco2)[n+]([O-])c2ccccc2n1OCc1ccccc1[N+](=O)[O-]	5.6%	15.8µM*	-15.8%	-9.5%	-4.4%
CC(=O)n1nc(-c2ccco2)nc1SCc1ccccc1	-2.6%	31.6µM*	-19.8%	-0.1%	-13.1%
Cc1cccc(-c2nc(CS(=O)CC(=O)NC3CCCCC3)c(C)o2)c1 (stereo unspecified)	-2.8%	56.2µM*	9.2%	-2.8%	-7.0%
Clc1ccc(/C=C/c2nc3ccccc3[nH]2)c(Cl)c1	14.1µM*	2.5%	-7.5%	25.1µM*	3.5%
Cc1ccc(CS(=O)Cc2ccc(C(=O)NCc3ccccc3Cl)o2)cc1 (stereo unspecified)	3.1%	-2.1%	/	-2.0%	-9.6%
COc1cccc(C=Nc2cc(C)on2)c1O	15.8µM*	-7.5%	0.0%	4.4%	-3.2%
CCOC(=O)C1CCN(C(c2ccccc2)c2c(O)cc(C)n(Cc3ccco3)c2=O)CC1 (stereo unspecified)	/	8.91µM*	/	/	7.9%
CC(NC(=O)C(C)N1C(=O)c2ccccc2C1=O)c1ccccc1 (stereo unspecified)	-0.1%	?	0.8%	31.8%	-2.4%
O=C(CCc1nc(-c2ccccc2F)no1)NCc1ccco1	0.6%	-12.7%	-1.7%	3.1%	4.4%
CCOC(=O)c1c(-c2ccc(C)o2)csc1NC(=O)CSc1ncn[nH]1	-0.1%	20µM*	-12.6%	9.5%	?
